# High-throughput results deposited in PubChem BioAssay by National Center for Advancing Translational Sciences (NCATS).
# p53null 39C tox: kills p53 null cells at the nonpermissive temperature; H1299 p53-null (neo) cells, 39C, ATPlite viability, 24 h; Potency, µM (top dose mostly 46.1 µM), for the others: at the highest dose activity, negative = cell killing, hits mostly cytotoxic; 55,000 compounds, 0.97% hits; AID 904;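 also: 0% = DMSO only and -100% = full killing by 100 µM tamoxifen; nearly all actives have a fitted effect of over 50% in size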
#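 Concentration-response (up to 46 uM) was run for 24 h at the nonpermissive 39C on H1299-p53A138V or H1299-neo cells. ATP content was measured with ATPlite luminescence. AC50 values were Hill-modeled after normalizing between DMSO and 100 uM tamoxifen killing.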
# NTMT1 inh: NTMT1 methyltransferase inhibition | Q9BV86 | NTMT1 MTase-Glo SAH luminescence, purified enzyme | Potency, µM (series often up to 114 µM), without a hit: at the top dose activity change, negative = inhibition, actives largely listed as inhibitors | 59,000 compounds, 2.5% hits | AID 1645870;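 also: plate controls were DMSO vehicle for no effect and no enzyme for full effect; nearly all actives have a fitted effect of over 65% in size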
# Target sequence (Q9BV86 whole entry, looked up): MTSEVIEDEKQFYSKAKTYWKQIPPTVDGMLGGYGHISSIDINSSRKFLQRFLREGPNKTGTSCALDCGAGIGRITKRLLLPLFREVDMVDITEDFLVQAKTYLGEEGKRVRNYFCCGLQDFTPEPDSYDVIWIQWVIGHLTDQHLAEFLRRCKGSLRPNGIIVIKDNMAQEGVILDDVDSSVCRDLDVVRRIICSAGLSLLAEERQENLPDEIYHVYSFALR
# SKOV3 invasion: ovarian cancer metastasis inhibition, 3D TME model; SKOV3ip1-GFP adhesion/invasion on 3D omental model, fluorescence; Potency, µM (top dose mostly 45.8 µM), for inactives: at the top dose activity change, negative = inhibition, actives largely listed as inhibitors; 46,000 compounds, 0.1% hits; AID 1963576;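 also: plate controls were DMSO wells for no effect and tomatine positive control wells for full effect; nearly all actives have a fitted effect of over 65% in size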
#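 Primary human omental fibroblast/mesothelial 3D culture pre-formed 48 h. SKOV3ip1-GFP cells added with compounds (0.36-46 umol/L), incubated 2 h RT/16 h 37 C, fixed; GFP cells quantified at 488/509 nm.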
# p53null 32C tox: kills p53 null cells at the permissive temperature. H1299-neo p53 null cells, ATP luminescence, 24 h, 32C. Potency, µM (series often up to 46.1 µM), without a hit: at the highest dose activity change, negative = cytotoxicity, actives largely listed as cytotoxic. 55,000 compounds, 0.62% hits. AID 903;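 also: 0% = DMSO only and -100% = full killing by 100 µM tamoxifen; nearly all actives have a fitted effect of over 55% in size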
#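 H1299-neo (p53 null) cells, 600/well, treated 24 h at 32C with compound up to 46 uM; ATPlite luminescence viability, normalized to DMSO and 100 uM tamoxifen; AC50 by Hill fit.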
# An asterisk follows results filed as active; i = inactive; u = inconclusive; x = not tested or not shown; ! = repeats disagree; [ ] = remark or other dose. Only a selection was taken, and hits are over-represented in it overall. Calls follow the shape of the dose curve; as a rule, active = well fitted curve in the direction sought with a large enough effect; inconclusive = small, poorly fitted or top-dose-only effect, or another doubt; inactive = no such curve, though single readings can be large; an effect the other way counts as inactive or inconclusive. Potency is read from the fitted curve at half-maximal effect.
SMILES,p53null 39C tox,NTMT1 inh,SKOV3 invasion,p53null 32C tox
CCC(=O)N1CCc2cc(Br)cc(S(=O)(=O)N3CCCC(C(=O)N(C)c4ccc(Br)cc4)C3)c21 (stereo not drawn),11%,89µM*,-3%,27%
CCOc1ccc(-c2cn3c(n2)sc2cc(C(=O)NCCCN4CCCCC4)ccc23)cc1,-1%,50µM*,11µM*,-6%
COc1cc2nc(-c3cc(F)ccc3O)nc(N[C@@H]3CNC[C@H]3C(C)(C)O)c2cc1OC,x,28µM*,x,x
Cc1cccc(-c2nc3c(cnn3-c3ccccc3)c(=O)n2-c2ccc(Br)cc2)c1,-9%,89µM*,-12%,-6%
Cc1ccc2nc3sc(C(=O)NCCCN(C)C)cc3cc2c1,x,-7%[57.5 µM],x,x
CC(=O)c1ccc(NC(=O)c2nc3ccccc3n(C)c2=O)cc1,3%,-22%,-26%,2µM*
Oc1cccc(-c2c3nc(c(-c4cccc(O)c4)c4ccc([nH]4)c(-c4cccc(O)c4)c4nc(c(-c5cccc(O)c5)c5ccc2[nH]5)CC4)C=C3)c1,x,22µM*,x,x
CN[C@H]1CC[C@@H](c2ccc(Cl)c(Cl)c2)c2ccccc21,x,28µM*!,x,x
O=C(NCc1cccs1)c1cc2nc(-c3ccco3)cc(C(F)(F)Cl)n2n1,x,2%[57.5 µM],x,x
Cc1cc(C)n2ncc(C(=O)Nc3cccc(C(F)(F)F)c3)c2n1,x,18%,x,x
CC(C)Oc1ccc(-c2csc(N3CCC(C(N)=O)CC3)n2)cc1,x,-3%,x,x
CCNc1nc2c(c(=O)[nH]c(=O)n2C)n1CC(O)COc1ccc(Cl)cc1Cl (stereo not drawn),-12%,6%,i,-5%
O=C(NCCN1CCN(c2cccc(Cl)c2)CC1)Nc1ccccc1C(F)(F)F,-8%,-6%,-3%,6%
COc1cccc(C2CC(=O)N3CN(C4CCCCC4)CSC3=C2C#N)c1 (stereo not drawn),7%,11µM*,-6%,23%
COc1ccccc1NC(=O)c1c(NCc2ccc(C)o2)sc2c1CCCCC2,20%,28µM*,i,u
COc1ccc(N2CCOCC2)c2sc(NC(=O)N3CCC(C)(O)CC3)nc12,x,-3%[57.5 µM],x,x
CN(C)c1cc(NC(=O)CNC(C)(C)C)c(O)c2c1C[C@@H]1C[C@H]3[C@H](N(C)C)C(=O)C(C(N)=O)=C(O)[C@@]3(O)C(=O)C1=C2O,x,40µM*,0%,x
O=C(Nc1cccc(S(=O)(=O)Nc2ccc(Cl)cc2)c1)c1cc2c(s1)CCCC2,2.8µM*,x,x,8%
COc1cccc(NC(=O)CSc2c3c(nc4ccccc24)CCCC3)c1,-16%,-2%,11µM*,54%
CCOC(=O)c1[nH]c2c(c1C)C(=S)CC(c1ccco1)C2 (stereo not drawn),x,40µM*,x,x
Cc1ccc(C2=CC(c3ccccc3C)n3c(nc4ccccc43)N2)cc1 (stereo not drawn),u,-6%,8%,1.3µM*
CNc1nnc(-c2cccc3ccccc23)o1,x,-1%,x,x
CN(C)c1cc(NC(=O)CNC(C)(C)C)c(O)c2c1C[C@H]1C[C@H]3[C@H](N(C)C)C(=O)C(C(N)=O)=C(O)[C@]3(O)C(=O)C1=C2O,x,40µM*,x,x
Oc1cccc(C(Nc2ccccn2)c2ccc3cccnc3c2O)c1Cl (stereo not drawn),4µM*,x,-4%,u
COC(=O)c1cncc(NC(=O)c2cccs2)c1,x,8%,x,x
SMILES,p53null 39C tox,NTMT1 inh,SKOV3 invasion,p53null 32C tox
O=C1NC(=O)C(c2cn3c4c(cccc24)CCC3)C1c1c[nH]c2ccccc12 (stereo not drawn),x,-1%[57.5 µM],x,x
CS(=O)(=O)c1ccc(-c2cnc(NCc3ccco3)n3cnnc23)cc1,x,-9%,x,x
O=C(Nc1ncc(-c2ccccc2)s1)c1ccc(-c2cccc([N+](=O)[O-])c2)o1,x,4%[57.5 µM],x,x
Cc1cc(C)nc(NC(=O)CCC2CCCC2)c1,-1%,x,x,-14%
CC(C)N1CCc2c(sc(NC(=O)C3CCCC3)c2-c2nc3ccccc3s2)C1,x,-4%,x,x
COc1c2c(c(C)c3c1C(=O)OC3)OC1(C)CC(O)C34OC(OC)(CC(O)C3(C)C1C2)OC4(C)C (stereo not drawn),x,8%[29.8 µM],x,x
O=C(Cc1ccc(Cl)cc1)Nc1ccc2oc(-c3ccc(F)cc3)nc2c1,-17%,u,-7%,-5%
COc1cccc(CNC(=O)c2cccc(NC(=O)c3nsc4ccccc34)c2)c1,-17%,13%,-15%,-6%
COc1cc2nc(Nc3ccc(C)c(C)c3)nc(N)c2cc1OC,32µM*,u,u,u
Cc1nnc(N2CCC(C(=O)NCCc3ccccc3)CC2)c2nn(-c3ccc(Cl)cc3)c(C)c12,u,3%,-6%,6%
CCCCN1C(=O)c2ccccc2NC1c1ccc(OC)c(COc2c(C)cc(NC(C)=O)cc2C)c1 (stereo not drawn),x,-5%,x,x
Oc1cccc(-c2nc(N3CCOCC3)c3sccc3n2)c1,x,40µM*,x,x
COc1cc(O)c(C(CC(=O)N2CCC(c3ccccc3)CC2)c2ccc(C)cc2)c(OC)c1 (stereo not drawn),x,2%[228 µM],x,x
CCOc1ccccc1NC(=O)N1CCN(C)c2ncccc21,12%,89µM*,5%,-6%
COc1cc2nc(N3CCCCC3)nc(NC3CCN(Cc4ccccc4)CC3)c2cc1OC,x,45µM*,x,x
CCN(CC)CCOC(=O)c1ccc(NC(=O)c2nn(-c3ccc(C)cc3)c(=O)c3c2c2ccccc2n3C)cc1,4µM*,u,u,6.3µM*
Cc1cc2ncc(-c3ccccc3)nc2cc1C,x,45µM*,x,x
COc1cc(Cl)c(C)cc1NC(=O)c1cc2ccc3cccnc3c2[nH]1,-10%,-6%,i,20µM*
COc1cccc(-c2nnc(-c3ccc(C)o3)o2)c1,13µM*,x,x,13µM*
COc1ccc(C)cc1NC(=S)N1CCN(c2ccccn2)CC1,x,x,x,2%
Cc1nn2cc(-c3ccc(OC(C)C)cc3)nc2s1,13µM*,u,3%,16µM*
Cc1ccc(OCCn2c(CCNC(=O)Cc3cc(F)ccc3F)nc3ccccc32)cc1,x,-12%,x,x
Nc1nc(=S)c2[nH]cnc2[nH]1,x,3.5µM*,-28%,x
CCn1nnc2c(N3CCOCC3)nc(-c3ccc(NC(=O)Nc4ccc(C(=O)N5CCN(C)CC5)cc4)cc3)nc21,x,-18%,-16%,x
CCc1nnc(NC(=O)c2nc(S(=O)(=O)Cc3cccc(C)c3)ncc2Cl)s1,u,-2%,13µM*,53%
COCCCNC(=O)c1ccc(Cn2c(SCc3ccc(F)cc3)nc3cccnc32)cc1,13µM*,-19%,i,10µM*
Cc1ccc(C)c(N2CCN(CCCNC(=O)c3cnn(-c4ccccc4Cl)c3C3CCN(C(=O)OC(C)(C)C)CC3)CC2)c1,13µM*,-2%,u,30%
Cc1ccc(-n2c(-c3cccc(C)c3)nc3c(cnn3-c3ccccc3)c2=O)cc1,37%,u,i,16%
